Most compounds without a hit are left out; they make up all but 6% or so of the library.
D1 potentiator: Potentiators of Human D1 Dopamine Receptor: qHTS; potentiation, % at 10 µM; HEK293 TREx D1 cells, calcium flux, dopamine EC20 potentiation; D(1A) dopamine receptor (Homo sapiens), P21728; 0.036% of 360,000 active; AID 504651, 2011; in the data active = potentiation above about 30%
D1 antagonist: Antagonist of Human D 1 Dopamine Receptor: qHTS; D(1A) dopamine receptor (Homo sapiens), P21728; HEK293 TREx D1 cells, calcium flux, dopamine EC80; hits give low values; activity change, negative = inhibition, % at 10 µM; 3.2% of 360,000 active; in the data active = activity change below about -30%
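Antagonism measured as reduced calcium response to an EC80 dopamine addition following 180 s compound pre-read; cells were inducible HEK293 Trex D1 plated overnight at 30 C, read kinetically at 1 cycle/sec.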
D1 agonist: Allosteric Agonists of the Human D1 Dopamine Receptor: qHTS; 1% of 360,000 active; activation, % at 2 µM; HEK293 T-REx D1 cells, calcium flux, agonist mode; in the data active = activation above about 30%
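Inducible HEK293 T-REx D1 cells, force-coupled to calcium signalling, were plated at 4000 cells/well with tetracycline and held overnight at 30 C. After no-wash calcium dye loading, compound-evoked calcium rise over 180 s flagged agonists.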
DRD3 antagonist: qHTS of D3 Dopamine Receptor Antagonist: qHTS | 2.5% of 360,000 active | max response, negative = inhibition, % | AID 652054, 2013 | D3R cells, DiscoveRx beta-arrestin luminescence, antagonist mode; hits give low values; in the data active = max response below about -50%
Target sequence (P35462 whole entry, looked up): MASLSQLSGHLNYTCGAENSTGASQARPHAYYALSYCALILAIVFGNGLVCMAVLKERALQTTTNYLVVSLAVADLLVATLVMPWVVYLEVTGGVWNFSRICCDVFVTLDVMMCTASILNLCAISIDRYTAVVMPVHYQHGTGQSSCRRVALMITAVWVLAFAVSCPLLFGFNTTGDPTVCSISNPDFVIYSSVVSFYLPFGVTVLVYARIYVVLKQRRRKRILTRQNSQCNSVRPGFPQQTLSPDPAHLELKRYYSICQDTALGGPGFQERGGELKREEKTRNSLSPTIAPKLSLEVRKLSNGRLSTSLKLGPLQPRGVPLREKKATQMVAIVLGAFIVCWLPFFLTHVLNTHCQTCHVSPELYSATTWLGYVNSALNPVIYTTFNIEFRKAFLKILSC
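Cells plated overnight at 1500 cells/well, then exposed to library compounds with dopamine controls for 90 minutes at 37 degrees C. DiscoveRx reagent added for 30–60 minutes at room temperature; luminescence read, quantitative HTS format.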
DRD3 agonist: qHTS of D3 Dopamine Receptor Agonist: qHTS; max activation, %; D3R DiscoveRx beta-arrestin cells, luminescence, 90 min; 0.58% of 410,000 active; in the data active = max activation above about 30%
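Agonist mode: compounds and dopamine controls were applied to plated cells for 90 min at 37 degrees C after an overnight attachment at 1500 cells/well. Luminescent read-out followed 30 - 60 minutes at room temperature with DiscoveRx detection reagent.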
Numbers stand for hits; 0 = inactive; ? = inconclusive; - = no result shown.

SMILES | D1 potentiator | D1 antagonist | D1 agonist | DRD3 antagonist | DRD3 agonist
CCc1ccc(-c2nc(CN3CCC(C(=O)N4CCN(c5ccccc5)CC4)CC3)c(C)o2)cc1 | 0 | -35 | 43 | 0 | 0
Cc1nnc(C(C)C)n1C1C[C@H]2CC[C@@H](C1)N2CC[C@H](NC(=O)C1CCC(F)(F)CC1)c1ccccc1 (some centres undefined) | - | - | - | - | 0
Oc1cccc2ccc(/C=C/c3c(F)cccc3Cl)nc12 | 0 | 0 | 0 | ? | 0
OCC1(CCc2ccccc2)CCCN(CCCC(F)(F)F)C1 (centres undefined) | 0 | 0 | 0 | ? | 0
CC(C)[C@@H]1CC[C@@H](C)C[C@H]1OC(=O)c1ccccc1O | - | - | - | - | 0
CCc1cccc(C)c1NC(=O)C(NS(=O)(=O)c1ccc2c(c1)CCC(=O)N2)c1ccccc1 (centres undefined) | 0 | 0 | 0 | - | 0
FC(F)(F)c1ccccc1NC(=S)Nc1ccccc1 | 0 | -35 | 0 | 0 | 0
CCC(=O)N1c2ccccc2CC1C(=O)NCCCN1CCN(c2cccc(Cl)c2)CC1 (centres undefined) | 0 | -53 | 0 | - | 0
N#Cc1c(-c2ccccc2)[nH]c(=O)[nH]c1=O | 0 | -35 | 0 | 0 | 0
CCOc1ccc(CCNC(=O)c2cc3c(=O)oc4ccc(C)cc4c3s2)cc1OCC | 0 | 0 | 0 | - | 0
COc1cccc(/C(O)=C/c2nc3ccc(C(=O)NCCc4ccc(Cl)cc4)cc3[nH]c2=O)c1 | 0 | 0 | 0 | 0 | 0
CCSc1ccc2c(c1)N(CCCN1CCN(C)CC1)c1ccccc1S2 | 0 | -91 | 0 | -87 | 0
CCOC(=O)c1c(C)[nH]c(C)c1S(=O)(=O)N1CCCC(C(=O)N2CCN(c3cccc(Cl)c3)CC2)C1 (centres undefined) | 0 | 0 | 0 | - | 0
CCC(NC(C)C)C(O)c1ccc(O)c2[nH]c(=O)ccc12 (centres undefined) | 0 | 0 | 0 | 0 | 35
CC(=O)c1cn(CCOc2ccccc2C)c2ccccc12 | 0 | -38.0 | 0 | 0 | 0
CCOC(=O)C1=C(CC)OC(N)=C(C#N)C1c1ccc(OC)c(OC)c1OC (centres undefined) | 0 | -31.8 | 0 | 0 | 0
CCN(CC)CCOC(=O)c1ccc(NC(=O)CCCN2C(=O)/C(=C\c3cccs3)SC2=S)cc1 | 0 | -66 | 0 | -109 | 0
CC(C)(C)c1ccc(CN(Cc2ccco2)c2cnc(S(C)(=O)=O)nc2C(=O)Nc2ccc(F)cc2)cc1 | 0 | 0 | 0 | - | 0
CC1(C)C(=O)N(CCN2CCC(C(=O)c3ccc(F)cc3)CC2)c2ccccc21 | 0 | -62.3 | 0 | -84.3 | 0
O=c1cc(-c2ccc([N+](=O)[O-])cc2)c2cc3c(cc2[nH]1)OCCO3 | 0 | 0 | 0 | 0 | 36
Cc1ccccc1NC(=S)NNc1ncc(C(F)(F)F)cc1Cl | 0 | 0 | 0 | -93 | 0
COC(=O)c1cc(S(=O)(=O)Nc2nn(C)c3cccc(F)c23)oc1C | 0 | -40 | 0 | 0 | 0
CCc1nc2ccc(C(=O)NC3CCN(Cc4ccccc4)CC3)cn2c1N(CC)Cc1cccc(Br)c1 | - | - | - | -78.2 | 0
CCOC(=O)Cc1csc(NC(=O)Nc2ccc(OC(F)(F)F)cc2)n1 | 0 | -36.0 | 0 | 0 | 0
O=C(c1cccc(S(=O)(=O)N2CCCCCC2)c1)N1CCN(c2ccccc2F)CC1 | 0 | 0 | 0 | 0 | 0
SMILES | D1 potentiator | D1 antagonist | D1 agonist | DRD3 antagonist | DRD3 agonist
CCOC(=O)/C(C#N)=C/c1ccc(-c2ccc(C)cc2)o1 | 0 | 0 | 0 | - | 0
COc1cccc(NC(=O)CN(C)C(=O)/C=C/c2ccc(S(=O)(=O)N3CCCCCC3)cc2)c1 | - | - | - | 0 | 0
C(=C\c1ccccc1)/CN1CCN(C(c2ccnc3ccccc23)c2nnnn2-c2ccc3c(c2)OCCO3)CC1 (centres undefined) | - | - | - | 0 | 0
N#Cc1c(Cl)nsc1NC(=O)c1ccccc1 | 0 | -37 | 34 | 0 | 0
O=C(COC(=O)c1ccccc1OCC(=O)Nc1ccc(Br)cc1)Nc1ccccc1 | 0 | 0 | 0 | -51 | 0
CC(Oc1ccc(C(=O)c2ccccc2)cc1)C(=O)Nc1ccc(S(N)(=O)=O)cc1 (centres undefined) | 0 | 0 | 38 | 0 | 0

Compound activity as filed in PubChem.
